Laboratory results: ChEMBL document CHEMBL1961873, “Compounds: GSK PKIS; Assays: Nanosyn kinase panel” (2012)

Tests used:
[1] = biological target: Protein kinase C gamma type (Homo sapiens) (UniProt P05129); settings: at 1 µM;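 note: each value is an averaged percent inhibition of the enzyme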
[2] = biological target: T1, Protein kinase C iota type (Homo sapiens) (UniProt P41743); settings: at 0.1 µM
T1 sequence (whole entry): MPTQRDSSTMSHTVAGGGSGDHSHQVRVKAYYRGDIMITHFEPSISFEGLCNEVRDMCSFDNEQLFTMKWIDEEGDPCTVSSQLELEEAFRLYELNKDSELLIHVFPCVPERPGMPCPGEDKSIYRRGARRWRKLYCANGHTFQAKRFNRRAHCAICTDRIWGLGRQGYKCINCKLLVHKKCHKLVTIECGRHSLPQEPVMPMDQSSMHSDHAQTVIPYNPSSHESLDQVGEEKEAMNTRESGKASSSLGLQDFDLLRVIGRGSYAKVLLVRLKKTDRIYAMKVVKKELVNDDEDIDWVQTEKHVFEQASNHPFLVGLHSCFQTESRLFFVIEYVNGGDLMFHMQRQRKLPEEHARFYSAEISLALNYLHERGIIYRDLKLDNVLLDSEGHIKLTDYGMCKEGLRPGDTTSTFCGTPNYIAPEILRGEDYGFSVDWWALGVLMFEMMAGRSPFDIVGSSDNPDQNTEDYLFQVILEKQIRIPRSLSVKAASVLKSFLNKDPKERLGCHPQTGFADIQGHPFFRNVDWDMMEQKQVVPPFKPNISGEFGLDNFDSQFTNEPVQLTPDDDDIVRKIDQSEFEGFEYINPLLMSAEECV

[3] = biological target: T1, Protein kinase C iota type (Homo sapiens); settings: at 1 µM
[4] = biological target: Protein kinase C theta type (Homo sapiens) (UniProt Q04759); settings: at 0.1 µM
[5] = biological target: Protein kinase C theta type (Homo sapiens) (UniProt Q04759); settings: at 1 µM
[6] = biological target: Protein kinase C beta type (Homo sapiens) (UniProt P05771); settings: at 0.1 µM
[7] = biological target: Protein kinase C beta type (Homo sapiens) (UniProt P05771); settings: at 1 µM
[8] = biological target: T2, Serine/threonine-protein kinase D1 (Homo sapiens) (UniProt Q15139); settings: at 0.1 µM
T2 sequence (whole entry): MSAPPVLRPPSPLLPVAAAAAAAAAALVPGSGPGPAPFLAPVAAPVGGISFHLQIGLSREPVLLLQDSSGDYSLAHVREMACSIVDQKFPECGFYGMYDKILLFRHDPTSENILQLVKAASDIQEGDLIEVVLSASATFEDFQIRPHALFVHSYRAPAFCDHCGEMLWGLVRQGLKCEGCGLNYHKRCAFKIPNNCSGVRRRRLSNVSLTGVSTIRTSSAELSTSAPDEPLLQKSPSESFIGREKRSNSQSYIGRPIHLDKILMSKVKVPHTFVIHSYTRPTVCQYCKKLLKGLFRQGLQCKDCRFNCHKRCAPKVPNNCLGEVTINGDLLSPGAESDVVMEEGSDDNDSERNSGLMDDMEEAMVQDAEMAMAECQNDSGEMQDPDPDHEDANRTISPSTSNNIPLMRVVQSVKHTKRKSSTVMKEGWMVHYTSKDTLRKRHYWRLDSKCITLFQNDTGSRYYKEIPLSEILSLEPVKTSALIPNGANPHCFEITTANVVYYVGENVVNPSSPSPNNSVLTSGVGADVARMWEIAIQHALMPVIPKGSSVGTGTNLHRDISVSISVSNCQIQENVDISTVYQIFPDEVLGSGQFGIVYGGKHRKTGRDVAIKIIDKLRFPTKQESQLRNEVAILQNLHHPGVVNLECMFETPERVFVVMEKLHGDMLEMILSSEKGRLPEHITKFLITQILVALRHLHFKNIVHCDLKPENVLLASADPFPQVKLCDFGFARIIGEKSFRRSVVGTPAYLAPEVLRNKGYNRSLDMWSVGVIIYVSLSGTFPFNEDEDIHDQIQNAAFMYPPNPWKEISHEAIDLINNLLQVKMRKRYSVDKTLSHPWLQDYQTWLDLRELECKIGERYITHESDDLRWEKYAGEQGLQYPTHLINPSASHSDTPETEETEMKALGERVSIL

[9] = biological target: T2, Serine/threonine-protein kinase D1 (Homo sapiens); settings: at 1 µM
[10] = biological target: T3, Serine/threonine-protein kinase D2 (Homo sapiens) (UniProt Q9BZL6); settings: at 0.1 µM
T3 sequence (whole entry): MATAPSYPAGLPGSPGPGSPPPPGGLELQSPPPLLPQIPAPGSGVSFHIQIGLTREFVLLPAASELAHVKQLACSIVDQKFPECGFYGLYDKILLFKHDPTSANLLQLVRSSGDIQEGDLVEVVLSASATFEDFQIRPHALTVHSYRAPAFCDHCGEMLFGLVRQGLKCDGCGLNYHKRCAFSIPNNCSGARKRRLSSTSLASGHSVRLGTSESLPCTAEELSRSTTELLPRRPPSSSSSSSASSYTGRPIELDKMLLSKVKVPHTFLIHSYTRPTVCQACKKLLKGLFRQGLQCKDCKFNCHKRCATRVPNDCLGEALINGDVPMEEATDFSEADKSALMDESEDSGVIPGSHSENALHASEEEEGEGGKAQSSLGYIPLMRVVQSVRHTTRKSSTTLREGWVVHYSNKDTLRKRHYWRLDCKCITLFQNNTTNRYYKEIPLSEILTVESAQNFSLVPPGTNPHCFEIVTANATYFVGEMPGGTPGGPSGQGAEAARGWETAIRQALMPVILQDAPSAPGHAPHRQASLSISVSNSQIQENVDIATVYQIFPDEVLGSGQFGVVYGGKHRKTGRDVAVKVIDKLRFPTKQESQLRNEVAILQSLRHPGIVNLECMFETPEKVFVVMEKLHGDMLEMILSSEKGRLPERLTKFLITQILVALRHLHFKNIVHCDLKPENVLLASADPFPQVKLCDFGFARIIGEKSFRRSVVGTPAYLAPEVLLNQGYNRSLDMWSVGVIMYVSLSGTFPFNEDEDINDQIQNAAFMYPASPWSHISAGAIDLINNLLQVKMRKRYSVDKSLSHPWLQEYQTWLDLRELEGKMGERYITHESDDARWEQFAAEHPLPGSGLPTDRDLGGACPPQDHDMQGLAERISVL

[11] = biological target: T3, Serine/threonine-protein kinase D2 (Homo sapiens); settings: at 1 µM
[12] = biological target: T4, Serine/threonine-protein kinase D3 (Homo sapiens) (UniProt O94806); settings: at 0.1 µM
T4 sequence (whole entry): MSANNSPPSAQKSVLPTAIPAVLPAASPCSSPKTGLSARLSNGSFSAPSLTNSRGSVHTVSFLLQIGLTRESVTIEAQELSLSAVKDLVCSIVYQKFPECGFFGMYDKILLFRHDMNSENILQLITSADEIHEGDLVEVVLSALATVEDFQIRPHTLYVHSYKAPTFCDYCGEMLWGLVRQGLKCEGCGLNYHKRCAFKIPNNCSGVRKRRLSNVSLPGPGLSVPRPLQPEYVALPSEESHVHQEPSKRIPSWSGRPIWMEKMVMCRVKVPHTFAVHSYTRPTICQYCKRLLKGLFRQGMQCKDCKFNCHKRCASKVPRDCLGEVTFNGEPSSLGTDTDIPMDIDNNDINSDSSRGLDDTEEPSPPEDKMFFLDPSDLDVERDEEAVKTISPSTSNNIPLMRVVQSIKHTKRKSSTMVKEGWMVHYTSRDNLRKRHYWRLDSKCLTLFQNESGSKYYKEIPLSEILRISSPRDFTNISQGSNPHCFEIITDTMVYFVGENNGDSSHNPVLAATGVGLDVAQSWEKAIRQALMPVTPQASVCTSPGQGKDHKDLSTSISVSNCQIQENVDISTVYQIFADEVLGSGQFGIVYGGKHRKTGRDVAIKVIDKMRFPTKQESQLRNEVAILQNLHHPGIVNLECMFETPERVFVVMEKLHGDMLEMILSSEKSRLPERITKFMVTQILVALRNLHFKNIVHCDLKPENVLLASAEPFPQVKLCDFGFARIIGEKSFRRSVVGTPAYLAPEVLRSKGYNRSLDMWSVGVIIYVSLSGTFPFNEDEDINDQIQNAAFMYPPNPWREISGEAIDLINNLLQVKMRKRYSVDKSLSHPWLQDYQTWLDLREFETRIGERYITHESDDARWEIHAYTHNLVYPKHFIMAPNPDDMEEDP

[13] = biological target: T4, Serine/threonine-protein kinase D3 (Homo sapiens); settings: at 1 µM
[14] = biological target: T5, cGMP-dependent protein kinase 1 (Homo sapiens) (UniProt Q13976); settings: at 0.1 µM
T5 sequence (whole entry): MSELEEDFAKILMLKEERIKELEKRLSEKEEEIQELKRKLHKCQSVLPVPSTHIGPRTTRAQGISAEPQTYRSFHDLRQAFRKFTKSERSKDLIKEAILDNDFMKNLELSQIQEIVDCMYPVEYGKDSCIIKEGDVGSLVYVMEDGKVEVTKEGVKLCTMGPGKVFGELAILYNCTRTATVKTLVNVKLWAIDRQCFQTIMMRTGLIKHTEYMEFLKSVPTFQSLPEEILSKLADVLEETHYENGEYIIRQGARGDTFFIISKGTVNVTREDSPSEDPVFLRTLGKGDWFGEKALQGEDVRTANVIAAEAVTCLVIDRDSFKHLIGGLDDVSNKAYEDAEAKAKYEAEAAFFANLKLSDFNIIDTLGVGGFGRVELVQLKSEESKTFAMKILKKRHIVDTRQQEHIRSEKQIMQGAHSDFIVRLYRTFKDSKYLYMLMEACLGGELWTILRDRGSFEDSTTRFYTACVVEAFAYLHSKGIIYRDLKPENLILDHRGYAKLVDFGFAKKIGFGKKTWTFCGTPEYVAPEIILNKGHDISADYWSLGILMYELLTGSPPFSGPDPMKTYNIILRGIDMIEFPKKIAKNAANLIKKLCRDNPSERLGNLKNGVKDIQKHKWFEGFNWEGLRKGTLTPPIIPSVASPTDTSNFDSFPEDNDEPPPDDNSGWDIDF

[15] = biological target: T5, cGMP-dependent protein kinase 1 (Homo sapiens); settings: at 1 µM
[16] = biological target: T6, cGMP-dependent protein kinase 2 (Homo sapiens) (UniProt Q13237); settings: at 0.1 µM
T6 sequence (whole entry): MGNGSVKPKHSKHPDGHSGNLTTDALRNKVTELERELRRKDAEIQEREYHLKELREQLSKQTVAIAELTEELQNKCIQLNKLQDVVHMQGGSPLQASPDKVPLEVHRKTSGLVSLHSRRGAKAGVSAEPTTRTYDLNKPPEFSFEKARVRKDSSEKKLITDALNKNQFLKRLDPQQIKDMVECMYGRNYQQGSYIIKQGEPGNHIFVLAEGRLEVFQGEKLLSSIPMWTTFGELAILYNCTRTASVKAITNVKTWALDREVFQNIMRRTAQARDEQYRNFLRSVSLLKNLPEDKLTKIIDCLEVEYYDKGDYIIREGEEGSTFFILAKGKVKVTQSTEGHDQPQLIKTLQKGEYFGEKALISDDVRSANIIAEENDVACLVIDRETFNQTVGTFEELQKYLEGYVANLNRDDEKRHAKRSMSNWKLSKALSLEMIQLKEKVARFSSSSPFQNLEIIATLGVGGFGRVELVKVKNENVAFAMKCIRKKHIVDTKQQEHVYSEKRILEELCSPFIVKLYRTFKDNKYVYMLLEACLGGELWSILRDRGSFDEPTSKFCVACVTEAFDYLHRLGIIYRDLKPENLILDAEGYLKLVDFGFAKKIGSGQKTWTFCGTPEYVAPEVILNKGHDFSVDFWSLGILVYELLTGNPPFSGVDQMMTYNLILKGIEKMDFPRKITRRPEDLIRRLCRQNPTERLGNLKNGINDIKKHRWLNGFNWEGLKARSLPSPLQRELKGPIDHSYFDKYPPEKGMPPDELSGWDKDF

[17] = biological target: T6, cGMP-dependent protein kinase 2 (Homo sapiens); settings: at 1 µM
[18] = biological target: T7, cAMP-dependent protein kinase catalytic subunit PRKX (Homo sapiens) (UniProt P51817); settings: at 0.1 µM
T7 sequence (whole entry): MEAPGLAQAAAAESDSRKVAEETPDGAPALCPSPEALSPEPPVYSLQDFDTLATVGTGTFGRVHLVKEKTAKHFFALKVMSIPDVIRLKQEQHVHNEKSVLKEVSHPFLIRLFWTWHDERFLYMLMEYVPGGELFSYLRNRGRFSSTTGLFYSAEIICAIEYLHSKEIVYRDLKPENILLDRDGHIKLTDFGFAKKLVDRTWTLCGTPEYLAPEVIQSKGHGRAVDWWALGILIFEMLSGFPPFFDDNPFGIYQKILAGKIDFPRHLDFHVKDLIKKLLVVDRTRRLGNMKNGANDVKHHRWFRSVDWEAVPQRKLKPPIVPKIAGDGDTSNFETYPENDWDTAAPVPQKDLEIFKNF

[19] = biological target: T7, cAMP-dependent protein kinase catalytic subunit PRKX (Homo sapiens); settings: at 1 µM
[20] = biological target: Rho-associated protein kinase 1 (Homo sapiens) (UniProt Q13464); settings: at 0.1 µM;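 note: values are mean percent inhibition of ROCK1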
Chain of Rho-associated protein kinase 1 (Homo sapiens) (Q13464 2-1354 limits assumed): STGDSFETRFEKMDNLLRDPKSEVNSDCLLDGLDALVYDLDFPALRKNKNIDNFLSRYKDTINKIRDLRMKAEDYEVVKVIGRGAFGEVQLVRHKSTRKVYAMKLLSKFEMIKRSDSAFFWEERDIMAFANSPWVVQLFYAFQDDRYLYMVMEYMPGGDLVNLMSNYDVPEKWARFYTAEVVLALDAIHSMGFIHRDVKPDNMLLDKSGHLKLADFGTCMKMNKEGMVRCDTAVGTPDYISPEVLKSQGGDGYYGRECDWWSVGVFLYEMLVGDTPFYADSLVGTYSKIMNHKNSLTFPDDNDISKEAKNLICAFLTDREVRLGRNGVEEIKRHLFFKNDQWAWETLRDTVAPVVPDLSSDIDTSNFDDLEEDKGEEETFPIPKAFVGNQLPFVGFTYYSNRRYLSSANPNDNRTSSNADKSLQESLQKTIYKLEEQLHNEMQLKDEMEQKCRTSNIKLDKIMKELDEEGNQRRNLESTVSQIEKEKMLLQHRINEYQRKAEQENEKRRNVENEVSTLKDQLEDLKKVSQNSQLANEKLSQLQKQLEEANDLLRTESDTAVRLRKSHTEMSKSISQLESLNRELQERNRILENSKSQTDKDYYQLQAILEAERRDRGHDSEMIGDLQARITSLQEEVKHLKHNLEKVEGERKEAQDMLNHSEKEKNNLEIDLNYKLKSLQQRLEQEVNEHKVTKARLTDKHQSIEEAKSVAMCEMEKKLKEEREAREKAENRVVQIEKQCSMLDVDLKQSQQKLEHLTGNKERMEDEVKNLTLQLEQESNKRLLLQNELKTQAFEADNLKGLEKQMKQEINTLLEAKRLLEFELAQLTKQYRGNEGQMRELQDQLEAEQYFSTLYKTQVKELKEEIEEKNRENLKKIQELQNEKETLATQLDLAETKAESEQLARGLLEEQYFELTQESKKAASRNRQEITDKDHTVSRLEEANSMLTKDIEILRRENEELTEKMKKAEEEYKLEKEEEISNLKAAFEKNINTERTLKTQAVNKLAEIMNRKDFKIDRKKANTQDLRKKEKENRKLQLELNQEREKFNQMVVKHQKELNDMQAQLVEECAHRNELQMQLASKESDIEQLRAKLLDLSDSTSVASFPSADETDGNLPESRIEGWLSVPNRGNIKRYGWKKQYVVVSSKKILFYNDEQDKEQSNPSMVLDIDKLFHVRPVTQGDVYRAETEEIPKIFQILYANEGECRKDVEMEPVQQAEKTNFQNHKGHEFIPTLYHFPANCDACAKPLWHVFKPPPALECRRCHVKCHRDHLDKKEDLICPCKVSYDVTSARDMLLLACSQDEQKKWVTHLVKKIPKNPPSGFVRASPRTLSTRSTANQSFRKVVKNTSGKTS

Chain of Protein kinase C theta type (Homo sapiens) (Q04759 whole entry, looked up): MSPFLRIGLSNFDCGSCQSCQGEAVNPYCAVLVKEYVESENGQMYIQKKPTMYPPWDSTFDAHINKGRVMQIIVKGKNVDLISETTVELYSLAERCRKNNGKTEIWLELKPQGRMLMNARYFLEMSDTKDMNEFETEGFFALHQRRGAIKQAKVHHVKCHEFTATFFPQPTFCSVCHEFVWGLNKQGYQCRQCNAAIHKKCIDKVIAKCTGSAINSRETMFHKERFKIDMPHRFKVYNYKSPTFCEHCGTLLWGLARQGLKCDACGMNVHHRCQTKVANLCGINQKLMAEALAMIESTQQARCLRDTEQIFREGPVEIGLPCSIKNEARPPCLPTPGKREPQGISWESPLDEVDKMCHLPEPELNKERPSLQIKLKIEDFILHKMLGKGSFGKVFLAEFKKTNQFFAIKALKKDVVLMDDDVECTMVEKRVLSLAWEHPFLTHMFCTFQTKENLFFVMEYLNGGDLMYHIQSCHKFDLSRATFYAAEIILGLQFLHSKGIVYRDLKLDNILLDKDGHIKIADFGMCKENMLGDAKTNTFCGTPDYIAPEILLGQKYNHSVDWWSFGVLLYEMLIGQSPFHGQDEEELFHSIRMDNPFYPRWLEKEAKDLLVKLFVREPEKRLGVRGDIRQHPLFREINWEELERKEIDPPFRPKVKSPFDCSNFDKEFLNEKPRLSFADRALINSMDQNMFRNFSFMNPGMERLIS
Chain of Protein kinase C beta type (Homo sapiens) (P05771 2-671 limits assumed): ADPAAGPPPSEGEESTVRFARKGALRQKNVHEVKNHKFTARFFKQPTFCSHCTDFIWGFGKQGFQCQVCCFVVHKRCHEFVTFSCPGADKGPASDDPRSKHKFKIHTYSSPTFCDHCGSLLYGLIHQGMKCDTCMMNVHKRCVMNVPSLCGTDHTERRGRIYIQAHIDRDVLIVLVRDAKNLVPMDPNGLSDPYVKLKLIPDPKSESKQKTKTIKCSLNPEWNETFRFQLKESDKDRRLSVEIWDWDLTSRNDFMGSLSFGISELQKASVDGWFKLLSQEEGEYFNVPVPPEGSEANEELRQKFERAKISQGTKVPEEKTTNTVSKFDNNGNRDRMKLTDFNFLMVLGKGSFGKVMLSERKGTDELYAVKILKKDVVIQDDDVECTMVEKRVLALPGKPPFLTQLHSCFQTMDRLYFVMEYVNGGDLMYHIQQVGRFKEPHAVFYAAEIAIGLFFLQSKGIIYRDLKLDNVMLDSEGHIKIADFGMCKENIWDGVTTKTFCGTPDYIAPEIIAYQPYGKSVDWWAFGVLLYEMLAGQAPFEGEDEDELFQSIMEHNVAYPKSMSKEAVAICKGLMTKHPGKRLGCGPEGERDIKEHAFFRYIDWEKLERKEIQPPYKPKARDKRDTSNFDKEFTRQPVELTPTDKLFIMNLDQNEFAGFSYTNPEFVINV

Structure (SMILES)	inhibition [1]	inhibition [2]	inhibition [3]	inhibition [4]	inhibition [5]	inhibition [6]	inhibition [7]	inhibition [8]	inhibition [9]	inhibition [10]	inhibition [11]	inhibition [12]	inhibition [13]	inhibition [14]	inhibition [15]	inhibition [16]	inhibition [17]	inhibition [18]	inhibition [19]	inhibition [20]
CS(=O)(=O)Nc1ccc(-c2cc(-c3ccccc3)cc(C(N)=O)c2N)cc1	1.39%	1.17%	1.73%	0.69%	0.71%	0.99%	1.98%	1.67%	1.98%	0.22%	1.14%	1.65%	2.57%	2.68%	2.84%	1.37%	2.4%	1.16%	1.26%	1.5%
FC(F)(F)CNc1nccc(-c2cnn3ncccc23)n1	-1.39%	1.84%	1.19%	1.1%	1.36%	0.94%	1.72%	3.65%	5.03%	3.32%	2.13%	2.29%	3.81%	1.02%	1.12%	2.48%	2.8%	1.1%	0.78%	-0.46%
